# Experimental data: PubChem BioAssay (Tox21)
# Values joined by “and” are separate entries in the source; they are usually repeats but may differ in a detail not shown here. Equal values may be shown once. Inconclusive results are not listed. Where a call stands in place of a potency, no number is given. The source holds several records for some structures; these can differ, active in one and inactive in another. Active and inactive are the calls of the source. Calls follow the shape of the dose curve; as a rule, active = well fitted curve in the direction sought with a large enough effect in the repeat runs; inconclusive = weak or mixed curves; inactive = no such curve, though single readings can be large; an effect the other way counts as inactive or inconclusive.
# Assays:
# [1] = biological target: Cytochrome P450 2D6 (Homo sapiens) (UniProt P10635); assay: Cytochrome P450 Family 2 Subfamily D Member 6 (CYP2D6) small molecule antagonists: luciferase reporter qHTS assay (AID 1671196); conditions: P450-Glo CYP2D6 enzyme assay, luciferin luminescence, 1 h; series mostly up to 115 µM; also: nearly all actives have a fitted effect of over 50% in size
# Cytochrome P450 2D6 (Homo sapiens), sequence (P10635 whole entry, looked up): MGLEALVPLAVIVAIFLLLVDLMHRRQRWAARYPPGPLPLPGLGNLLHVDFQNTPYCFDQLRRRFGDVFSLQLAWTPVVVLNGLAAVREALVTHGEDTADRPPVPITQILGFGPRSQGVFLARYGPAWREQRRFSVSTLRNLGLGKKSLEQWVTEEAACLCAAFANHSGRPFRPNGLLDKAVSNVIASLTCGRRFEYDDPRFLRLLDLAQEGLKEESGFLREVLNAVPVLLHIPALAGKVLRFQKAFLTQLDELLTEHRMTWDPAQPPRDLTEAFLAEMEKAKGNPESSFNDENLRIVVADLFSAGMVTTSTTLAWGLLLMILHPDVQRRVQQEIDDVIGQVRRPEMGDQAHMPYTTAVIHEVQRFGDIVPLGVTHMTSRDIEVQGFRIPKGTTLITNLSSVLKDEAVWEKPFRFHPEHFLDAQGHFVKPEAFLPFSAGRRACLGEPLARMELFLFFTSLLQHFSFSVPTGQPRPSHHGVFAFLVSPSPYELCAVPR
# Procedure, shortened: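 Room-temperature luminescent CYP2D6 activity assay: compound preincubated 10 min with enzyme–substrate mix, NADPH-initiated reaction 1 h, detection reagent 20 min before reading.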
# [2] = biological target: Cytochrome P450 2C19 (Homo sapiens) (UniProt P33261); assay: Cytochrome P450 Family 2 Subfamily C Member 19 (CYP2C19) small molecule antagonists: luciferase reporter qHTS assay (AID 1671197); conditions: P450-Glo CYP2C19 enzyme, luciferin luminescence, 1 h; series mostly up to 115 µM; also: nearly all actives have a fitted effect of over 65% in size
# Cytochrome P450 2C19 (Homo sapiens), sequence (P33261 whole entry, looked up): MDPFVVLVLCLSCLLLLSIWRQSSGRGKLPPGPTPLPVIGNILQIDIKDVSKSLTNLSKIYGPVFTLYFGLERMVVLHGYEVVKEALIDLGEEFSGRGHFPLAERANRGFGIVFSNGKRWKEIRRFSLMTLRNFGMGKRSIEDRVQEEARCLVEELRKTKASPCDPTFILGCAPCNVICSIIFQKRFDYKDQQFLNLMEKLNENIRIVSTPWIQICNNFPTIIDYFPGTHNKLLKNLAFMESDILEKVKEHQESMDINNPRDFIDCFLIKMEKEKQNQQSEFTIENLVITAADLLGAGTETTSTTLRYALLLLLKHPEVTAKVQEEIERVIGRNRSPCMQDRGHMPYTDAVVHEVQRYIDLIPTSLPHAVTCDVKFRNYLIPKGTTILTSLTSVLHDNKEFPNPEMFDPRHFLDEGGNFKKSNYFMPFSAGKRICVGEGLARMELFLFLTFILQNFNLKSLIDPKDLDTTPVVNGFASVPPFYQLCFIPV
# Procedure, shortened: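 Quantitative high-throughput screen of the Tox21 library using CYP2C19 with proluciferin substrate. Reaction: NADPH regeneration, 37C, 1 h, after 10 min compound preincubation at room temperature. Readout: luminescence.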
# [3] = biological target: Cytochrome P450 2C9 (Homo sapiens) (UniProt P11712); assay: Cytochrome P450 Family 2 Subfamily C Member 9 (CYP2C9) small molecule antagonists: luciferase reporter qHTS assay (AID 1671198); conditions: P450-Glo CYP2C9 enzyme assay, luciferin luminescence; series mostly up to 115 µM; also: nearly all actives have a fitted effect of over 50% in size
# Cytochrome P450 2C9 (Homo sapiens), sequence (P11712 whole entry, looked up): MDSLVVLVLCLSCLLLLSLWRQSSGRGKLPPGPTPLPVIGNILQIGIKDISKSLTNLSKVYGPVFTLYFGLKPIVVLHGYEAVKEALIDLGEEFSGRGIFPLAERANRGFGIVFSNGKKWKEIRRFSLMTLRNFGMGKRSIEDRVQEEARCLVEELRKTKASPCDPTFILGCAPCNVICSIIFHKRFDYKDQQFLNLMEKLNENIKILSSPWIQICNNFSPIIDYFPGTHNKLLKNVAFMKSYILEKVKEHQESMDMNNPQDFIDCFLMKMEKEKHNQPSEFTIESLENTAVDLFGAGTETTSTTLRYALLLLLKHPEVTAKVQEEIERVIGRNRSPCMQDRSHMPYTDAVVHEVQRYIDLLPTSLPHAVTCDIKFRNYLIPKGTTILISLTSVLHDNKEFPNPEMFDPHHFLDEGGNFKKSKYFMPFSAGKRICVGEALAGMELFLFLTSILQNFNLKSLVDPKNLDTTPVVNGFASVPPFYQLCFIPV
# Procedure, shortened: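 CYP2C9 activity was measured with a P450-Glo proluciferin substrate. Enzyme–substrate mix was held with compound for 10 min at room temperature, then NADPH regeneration solution was added for 1 h at 37C. Luciferin product was read as luminescence.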
# [4] = biological target: Cytochrome P450 1A2 (Homo sapiens) (UniProt P05177); assay: Cytochrome P450 Family 1 Subfamily A Member 2 (CYP1A2) small molecule antagonists: luciferase reporter qHTS assay (AID 1671199); conditions: P450-Glo CYP1A2 enzyme, luciferin luminescence, 1 h; series mostly up to 115 µM; also: nearly all actives have a fitted effect of over 50% in size
# Cytochrome P450 1A2 (Homo sapiens), sequence (P05177 whole entry, looked up): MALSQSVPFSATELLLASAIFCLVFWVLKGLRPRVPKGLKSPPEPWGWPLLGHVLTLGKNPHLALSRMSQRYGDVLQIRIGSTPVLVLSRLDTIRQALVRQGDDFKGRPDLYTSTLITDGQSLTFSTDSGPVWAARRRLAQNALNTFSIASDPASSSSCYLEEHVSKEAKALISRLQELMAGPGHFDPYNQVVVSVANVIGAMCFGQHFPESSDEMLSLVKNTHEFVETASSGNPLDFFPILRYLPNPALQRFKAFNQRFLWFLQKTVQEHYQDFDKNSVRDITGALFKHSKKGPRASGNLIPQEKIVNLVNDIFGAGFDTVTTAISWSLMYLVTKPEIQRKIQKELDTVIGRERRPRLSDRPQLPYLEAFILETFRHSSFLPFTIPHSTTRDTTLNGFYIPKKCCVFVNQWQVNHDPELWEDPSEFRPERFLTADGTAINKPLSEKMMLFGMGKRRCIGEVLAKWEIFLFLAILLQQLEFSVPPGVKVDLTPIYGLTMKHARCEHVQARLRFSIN
# Procedure, shortened: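 Room-temperature CYP1A2 reaction with proluciferin substrate: compounds added from DMSO, 10 min preincubation, NADPH regeneration for 1 h. Luciferin detection reagent then added; luminescence recorded as RLU.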
# [5] = biological target: Voltage-gated inwardly rectifying potassium channel KCNH2 (Homo sapiens) (UniProt Q12809); assay: Human Ether-a-go-go-Related Gene (hERG) channel small molecule antagonists: fluorescence cell-based qHTS assay (AID 1671200); conditions: hERG-U2OS cells, FluxOR thallium flux fluorescence; series mostly up to 76.8 µM; also: nearly all actives have a fitted effect of over 50% in size
# Voltage-gated inwardly rectifying potassium channel KCNH2 (Homo sapiens), sequence (Q12809 whole entry, looked up): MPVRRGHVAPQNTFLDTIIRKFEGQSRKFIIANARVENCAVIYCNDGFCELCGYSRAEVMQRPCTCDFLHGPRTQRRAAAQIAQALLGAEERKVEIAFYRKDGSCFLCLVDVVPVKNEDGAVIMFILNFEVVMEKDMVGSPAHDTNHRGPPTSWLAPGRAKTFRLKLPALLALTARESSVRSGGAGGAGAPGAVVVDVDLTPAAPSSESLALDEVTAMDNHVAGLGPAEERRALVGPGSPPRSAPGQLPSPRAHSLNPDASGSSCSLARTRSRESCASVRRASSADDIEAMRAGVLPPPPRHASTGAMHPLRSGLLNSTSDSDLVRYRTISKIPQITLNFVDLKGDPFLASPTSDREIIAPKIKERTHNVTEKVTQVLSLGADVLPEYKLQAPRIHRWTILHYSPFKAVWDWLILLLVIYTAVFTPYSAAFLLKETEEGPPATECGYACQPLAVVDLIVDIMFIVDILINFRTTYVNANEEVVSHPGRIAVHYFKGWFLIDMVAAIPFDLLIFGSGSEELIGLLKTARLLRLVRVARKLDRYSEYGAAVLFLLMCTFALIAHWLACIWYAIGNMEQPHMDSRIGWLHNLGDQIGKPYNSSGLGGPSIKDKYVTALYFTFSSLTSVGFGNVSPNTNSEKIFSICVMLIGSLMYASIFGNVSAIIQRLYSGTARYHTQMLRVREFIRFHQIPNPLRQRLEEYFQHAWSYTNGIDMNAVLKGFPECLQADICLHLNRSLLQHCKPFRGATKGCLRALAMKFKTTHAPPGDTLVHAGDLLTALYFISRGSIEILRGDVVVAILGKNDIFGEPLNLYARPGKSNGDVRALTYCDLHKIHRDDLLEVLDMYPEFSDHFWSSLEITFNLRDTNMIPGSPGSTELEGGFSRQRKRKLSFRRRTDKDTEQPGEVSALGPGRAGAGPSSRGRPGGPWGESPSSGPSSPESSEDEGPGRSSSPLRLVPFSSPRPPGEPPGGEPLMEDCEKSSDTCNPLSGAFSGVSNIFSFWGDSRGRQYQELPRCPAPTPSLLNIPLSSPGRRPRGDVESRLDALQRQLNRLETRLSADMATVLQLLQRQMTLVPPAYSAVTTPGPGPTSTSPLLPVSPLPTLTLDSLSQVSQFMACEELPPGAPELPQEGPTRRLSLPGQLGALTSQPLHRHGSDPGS
# Procedure, shortened: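 Channel function was assessed by thallium flux. Cells seeded the previous day and kept at 37 C took up FluxOR II dye over 1 h in the dark at room temperature, then sat another 10 min before stimulation.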
# [6] = biological target: Cytochrome P450 3A4 (Homo sapiens) (UniProt P08684); assay: Cytochrome P450 Family 3 Subfamily A Member 4 (CYP3A4) small molecule antagonists: luciferase reporter qHTS assay (AID 1671201); conditions: P450-Glo CYP3A4 enzyme, luciferin luminescence, 1 h; series mostly up to 115 µM; also: nearly all actives have a fitted effect of over 50% in size
# Cytochrome P450 3A4 (Homo sapiens), sequence (P08684 whole entry, looked up): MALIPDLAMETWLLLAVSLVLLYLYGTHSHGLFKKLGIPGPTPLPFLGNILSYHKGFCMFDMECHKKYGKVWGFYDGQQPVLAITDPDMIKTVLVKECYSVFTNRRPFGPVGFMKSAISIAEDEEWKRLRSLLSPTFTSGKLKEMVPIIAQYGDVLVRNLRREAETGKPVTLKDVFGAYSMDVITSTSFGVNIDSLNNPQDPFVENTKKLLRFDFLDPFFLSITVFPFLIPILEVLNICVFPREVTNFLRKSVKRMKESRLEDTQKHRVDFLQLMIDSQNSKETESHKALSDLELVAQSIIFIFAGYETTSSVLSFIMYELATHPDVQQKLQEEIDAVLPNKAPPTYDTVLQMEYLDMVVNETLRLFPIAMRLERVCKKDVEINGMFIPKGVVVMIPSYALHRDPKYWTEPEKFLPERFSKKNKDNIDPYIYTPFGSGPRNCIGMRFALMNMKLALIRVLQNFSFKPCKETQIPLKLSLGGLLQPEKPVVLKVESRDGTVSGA
# Procedure, shortened: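 Compounds in DMSO were pin-transferred onto CYP3A4 enzyme-substrate mix and held 10 min at room temperature. NADPH regenerating solution started the reaction for 1 h; luciferin detection reagent stopped it, and luminescence was read after 20 min.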
# Potency is read from the fitted curve at half-maximal effect.
SMILES,Potency [1],Potency [2],Potency [3],Potency [4],Potency [5],Potency [6]
O=c1[nH]cc(F)c(=O)[nH]1,inactive and 34.7 µM (active),20.8 µM (active) and inactive,inactive,32.9 µM (active) and inactive,inactive,inactive
C=C1CC[C@H](O)C/C1=C\C=C1/CCC[C@]2(C)[C@@H]([C@H](C)CCCC(C)C)CC[C@@H]12,inactive,35.3 µM (active),25 µM (active),–,–,–
CCc1nc(N)nc(N)c1-c1ccc(Cl)cc1,9.07 µM (active) and 15.9 µM (active) and 13.8 µM (active),inactive,inactive,inactive,–,–
CCCCCCCCCCCCCCCC[N+](C)(C)Cc1ccccc1,923 nM (active) and 406 nM (active) and 389 nM (active),32.7 µM (active) and 51.2 µM (active) and 27.5 µM (active),82.2 µM (active) and 36.2 µM (active) and 30.9 µM (active),36.7 µM (active) and 72.3 µM (active) and inactive,1.79 µM (active) and 4.98 µM (active) and 6.74 µM (active),inactive
O=S1(=O)OC(c2ccc(O)cc2)(c2ccc(O)cc2)c2ccccc21,inactive,inactive and 50.2 µM (active),3.17 µM (active) and 3.56 µM (active) and 2.45 µM (active),25.2 µM (active) and 39.9 µM (active),inactive,inactive
Cc1cn([C@H]2C=C[C@@H](CO)O2)c(=O)[nH]c1=O,inactive,inactive,inactive,inactive,–,inactive
CC(C)C(=O)Nc1ccc([N+](=O)[O-])c(C(F)(F)F)c1,36.6 µM (active) and 63.3 µM (active),18.3 µM (active) and 22.4 µM (active) and 7.76 µM (active),32.6 µM (active) and 31.7 µM (active) and 15.5 µM (active),1.63 µM (active) and 5.03 µM (active) and 2.57 µM (active),–,–
Nc1ccc2c(c1)CN1C(=O)c3ccccc3C1=N2,6.01 µM (active),3.01 µM (active),3.79 µM (active),0.499 µM (active),–,–
CCCCCCc1ccc(O)cc1O,31.8 µM (active) and 31.7 µM (active) and 15.5 µM (active),5.04 µM (active) and 5.64 µM (active) and 3.89 µM (active),7.12 µM (active) and 6.33 µM (active) and 5.49 µM (active),71.2 µM (active) and 71 µM (active) and inactive,inactive,–
O=C1OC2(c3ccccc31)c1cc(Br)c(O)c(Br)c1Oc1c2cc(Br)c(O)c1Br,inactive,20.3 µM (active) and inactive,5.1 µM (active) and 9.19 µM (active) and 7.76 µM (active),29.1 µM (active),inactive,inactive
CCN(CC)C(=O)c1cccc(C)c1,inactive,inactive and 71 µM (active),inactive,–,–,–
CCCCC(CC)C(=O)O (stereo not given),inactive,inactive,inactive and 71 µM (active),inactive,inactive,inactive
CN1CCc2cccc3c2[C@H]1Cc1ccc(O)c(O)c1-3,45.3 µM (active) and 11.8 µM (active) and 38.9 µM (active),inactive,–,–,–,–
CCCc1cc(=O)[nH]c(=S)[nH]1,inactive,inactive,inactive,inactive,inactive,inactive
C1CCC(C(CC2CCCCN2)C2CCCCC2)CC1 (stereo not given),1.1 µM (active),24.5 µM (active),inactive,inactive,–,–
COc1ccc2c(c1)c(CC(=O)O)c(C)n2C(=O)c1ccc(Cl)cc1,35.8 µM (active) and inactive,inactive,22.6 µM (active) and 17.8 µM (active) and 13.8 µM (active),inactive,–,inactive
O=CC(=O)c1ccccc1,12.6 µM (active),35.6 µM (active),inactive,35.6 µM (active),–,inactive
Cc1c(C(=O)O)c(O)cc2c1C(=O)c1c(O)c([C@@H]3O[C@H](CO)[C@@H](O)[C@H](O)[C@H]3O)c(O)c(O)c1C2=O,31 µM (active) and 39.9 µM (active),39 µM (active),34.7 µM (active) and 39.9 µM (active),34.7 µM (active) and 39.9 µM (active) and inactive,inactive,inactive
O=C(Nc1ncc([N+](=O)[O-])s1)c1cccs1,12.3 µM (active),8.71 µM (active),5.49 µM (active),1.82 µM (active),inactive,–
NC(CO)(CO)CO,inactive,inactive,inactive,inactive,inactive,inactive
CN[C@H]1CC[C@@H](c2ccc(Cl)c(Cl)c2)c2ccccc21,1.55 µM (active),3.89 µM (active),30.9 µM (active),17.4 µM (active),–,–
CCCCOC(=O)c1ccc(O)cc1,inactive,28.6 µM (active) and 35.6 µM (active) and 15.5 µM (active),32.1 µM (active) and 28.3 µM (active) and 17.4 µM (active),4.54 µM (active) and 6.33 µM (active) and 4.36 µM (active),inactive,inactive

SMILES,Potency [1],Potency [2],Potency [3],Potency [4],Potency [5],Potency [6]
NC(=O)c1cccnc1,inactive,49.3 µM (active) and inactive,inactive,inactive,inactive,inactive
NC1CCCCC1,inactive,35.8 µM (active) and inactive,inactive,40.2 µM (active) and inactive,inactive,inactive
CC(=O)CCC(=O)O,inactive,inactive,inactive,inactive,inactive,–
Nc1c(N=Nc2ccc(-c3ccc(N=Nc4cc(S(=O)(=O)O)c5ccccc5c4N)cc3)cc2)cc(S(=O)(=O)O)c2ccccc12,35.6 µM (active),71 µM (active),31.7 µM (active),63.3 µM (active),–,–
Cc1cc(=O)oc2cc(O)ccc12,inactive,inactive,inactive,31.7 µM (active) and 25.2 µM (active) and 17.4 µM (active),inactive,inactive
NS(=O)(=O)O,inactive,73.7 µM (active) and inactive,inactive,inactive,–,inactive
Cc1cc(C)nc(NS(=O)(=O)c2ccc(N)cc2)n1,inactive,80.6 µM (active) and inactive,inactive,inactive,inactive,inactive
C[C@](N)(Cc1ccc(O)c(O)c1)C(=O)O,inactive,inactive,inactive,inactive,inactive,inactive
O=C1c2c(O)cccc2Cc2cccc(O)c21,inactive,inactive,inactive,inactive,inactive,inactive
Cc1cccc(C)c1,inactive and 21.8 µM (active),68.6 µM (active) and inactive,inactive,inactive,inactive,inactive
CC12CCC(CC1)C(C)(C)O2,inactive,inactive,inactive,31.3 µM (active) and inactive,inactive,inactive
CC(=O)C(=O)O,inactive,inactive,inactive,inactive and 22.4 µM (active),inactive,inactive
O=C(O)c1ccccc1,37.4 µM (active) and inactive,33.3 µM (active) and 3.47 µM (active) and inactive,inactive,37.4 µM (active) and inactive,inactive,inactive
CS(=O)(=O)OCCCCOS(C)(=O)=O,35.7 µM (active),56.6 µM (active) and inactive,inactive,inactive,inactive,inactive
OC[C@H]1O[C@H](O[C@]2(CCl)O[C@H](CCl)[C@@H](O)[C@@H]2O)[C@H](O)[C@@H](O)[C@H]1Cl,inactive,inactive,inactive,inactive,inactive,inactive
F[B-](F)(F)F,inactive,73.9 µM (active) and inactive and 79.6 µM (active),inactive,inactive and 40.5 µM (active),–,inactive and 40.5 µM (active)
CC(O)(P(=O)(O)O)P(=O)(O)O,inactive,inactive,inactive,–,inactive,inactive
Cc1ncc([N+](=O)[O-])n1CCO,inactive,inactive,inactive,inactive,–,inactive
CC(=O)Nc1c(I)c(NC(C)=O)c(I)c(C(=O)O)c1I,inactive,inactive and 79.6 µM (active),inactive,inactive,–,inactive
CC1(C)O[C@@H]2C[C@H]3[C@@H]4CCC5=CC(=O)C=C[C@]5(C)[C@@]4(F)[C@@H](O)C[C@]3(C)[C@]2(C(=O)CO)O1,31.9 µM (active) and inactive,inactive,–,inactive,–,–
NC(=O)n1c(O)c(C(=O)c2cccs2)c2cc(Cl)ccc21,inactive,–,12.3 µM (active),15.5 µM (active),inactive,–
C=CCc1ccc(O)c(OC)c1,9.97 µM (active) and inactive,39.7 µM (active) and 56.4 µM (active) and inactive,–,31.5 µM (active) and 39.9 µM (active),inactive,inactive
